Consider 18 compounds from PubChem BioAssay (NCATS).

The structures appear in SMILES notation. Records with an inconclusive call do not appear. Active and inactive are the calls of the source. Calls come from the whole dose curve; as a rule, active = well fitted inhibition curve with a large enough effect; inconclusive = small, poorly fitted or top-dose-only effect; inactive = flat fitted curve, though single readings scatter.

Calcium and integrin-binding protein 1 (Homo sapiens), sequence (Q99828 whole entry, looked up): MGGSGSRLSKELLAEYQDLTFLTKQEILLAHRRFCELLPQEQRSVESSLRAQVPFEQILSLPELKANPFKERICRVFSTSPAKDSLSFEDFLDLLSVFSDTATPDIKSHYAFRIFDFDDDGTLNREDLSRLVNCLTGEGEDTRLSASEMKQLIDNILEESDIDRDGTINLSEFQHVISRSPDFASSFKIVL

The assay concerns the target Calcium and integrin-binding protein 1 (Homo sapiens) (UniProt Q99828). Put plainly: Primary qHTS for Identification of Calcium Integrin Binding Protein 1 (CIB1) Competitor (AID 1508620).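 Note: GST tagged CIB1 binding a fluorescein labelled alphaIIb integrin peptide tracer; top concentration of the series differs between compounds.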 Particulars: CIB1-GST / FITC-alphaIIb peptide fluorescence polarization; series mostly up to 114 µM. Summed up: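 Fluorescence polarization competition: CIB1-GST (1 uM final) preincubated with compound 15 min at room temperature, then FITC-labeled alphaIIb peptide (100 nM final) added for another 15 min. Polarization read at Ex 480/Em 540.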
For `Cn1cc(P(=S)(c2ccccc2)c2ccccc2)c2ccccc21`, the outcome was inactive.

For the compound `Cc1cc(-c2nnc3n2CCCCC3)c(C)n1-c1ccc(C(C)(C)C)cc1`, the outcome was inactive.

As for `CCc1nn2c(=O)c(C)c(N3CCNCC3)nc2s1`, the outcome was inactive.

Consider `CCOc1ccc(CCNC(=O)c2cc3cnccc3n2Cc2cccc(C)c2)cc1OCC`, for which the outcome was inactive.

On to `COC(=O)c1nc(-c2cccc3ccccc23)oc1OC`, for which the result was inactive.

Consider `S=P(c1ccccc1)(c1ccccc1)c1c(-c2ccccc2)[nH]c2ccccc12`, for which the outcome was inactive.

In the case of `CCCc1ccc(NC(=O)c2ccc3c(c2)NC(=O)CS3)cc1`, the result was inactive.

As to `Cc1nc2ccccn2c1P(=S)(c1ccccc1)c1ccccc1`, the result was inactive.

Take `N#Cc1c(-c2cccc(-c3no[n+]([O-])c3C#N)c2)no[n+]1[O-]`: the result was inactive.

`CCOc1ccc(CCNC(=O)c2cc3cccnc3n2Cc2cccc(C)c2)cc1OCC`: the result was inactive.

Regarding `S=P(c1ccccc1)(c1ccccc1)c1c[n+](Cc2ccccc2)c2ccccn12`, the outcome was inactive.

With `S=P(c1ccccc1)(c1ccccc1)c1c[nH]c2ccccc12`, the outcome was inactive.

Take `O=S(=O)(Nc1ccc(-c2ccccc2)cc1)c1ccc(NCc2cccc(Cl)c2O)cc1`: the outcome was inactive.

Take `Cc1cccc(C)c1OP(=O)(OCc1c(-c2ccccc2)no[n+]1[O-])Oc1c(C)cccc1C`: the result was inactive.

Take `Cn1c(-c2ccccc2)c(P(=S)(c2ccccc2)c2ccccc2)c2ccccc21`: the result was inactive.

As to `Cc1cccc(-n2cnc3cc(C(=O)N4CCCC(C)C4)ccc32)c1` (stereo not drawn), the result was inactive.

As for `Oc1cccc2cc(N3CCNCC3)cnc12`, the result was inactive.

`CCOc1ccc(CCNC(=O)c2cc3ccncc3n2Cc2cccc(C)n2)cc1OCC`: the result was inactive.
